Measurements reported in PubChem BioAssay AID1159580 (chemical genetic matrix, 2015).
Screen size: about 5,500 compounds; about 2,000 (36%) were called active. Inconclusive results (about 18%) are left out. No stated cut-off is given here; in the data, active means normalized growth mostly below about 0.91 (no sharp cut-off); inconclusive means no clear call, values can overlap the other calls; inactive means mostly above about 0.92. Some of the results follow.

Test: chemical genetic growth profiling, strain panel (AID 1159580);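 further: tested at 20 µM; growth read once vehicle control cultures reached saturation at 30 °C; 1 = growth at the plate median or of vehicle wells; lower values mean less growth of the strain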
Conditions: growth OD

Measured: normalized growth

Cc1cc(=O)n(-c2ccc([N+](=O)[O-])cc2)[nH]1
active: S. cerevisiae deletion strains, locus YAL013W, strain DEP1, hits give low values 0.509 | S. cerevisiae deletion strains, locus YBR229C, strain ROT2, hits give low values 0.867 | S. cerevisiae deletion strains, locus YGR078C, strain PAC10, hits give low values 0.927 | S. cerevisiae deletion strains, locus YHR030C, strain SLT2, hits give low values 0.34 | S. cerevisiae deletion strains, locus YHR087W, strain rtc3, hits give low values 0.8 | S. cerevisiae deletion strains, locus YJL187C, strain SWE1, hits give low values 0.814 | S. cerevisiae deletion strains, locus YJR043C, strain POL32, hits give low values 0.718 | S. cerevisiae deletion strains, locus YJR075W, strain HOC1, hits give low values 0.847 | S. cerevisiae deletion strains, locus YKL190W, strain CNB1, hits give low values 0.726 | S. cerevisiae deletion strains, locus YLR039C, strain RIC1, hits give low values 0.437 | S. cerevisiae deletion strains, locus YLR085C, strain ARP6, hits give low values 0.592 | S. cerevisiae deletion strains, locus YLR262C, strain YPT6, hits give low values 0.583 | S. cerevisiae deletion strains, locus YML094W, strain GIM5, hits give low values 0.84 | S. cerevisiae deletion strains, locus YMR219W, strain ESC1, hits give low values 0.9 | S. cerevisiae deletion strains, locus YMR263W, strain SAP30, hits give low values 0.85 | S. cerevisiae deletion strains, locus YNL153C, strain GIM3, hits give low values 0.884 | S. cerevisiae deletion strains, locus YNL298W, strain CLA4 (second series), hits give low values 0.821 | S. cerevisiae deletion strains, locus YNR030W, strain Alg12, hits give low values 0.811 | S. cerevisiae deletion strains, locus YPL055C, strain LGE1, hits give low values 0.69 | S. cerevisiae deletion strains, locus YPL241C, strain CIN2, hits give low values 0.811 | S. cerevisiae deletion strains, locus YPR135W, strain CTF4, hits give low values 0.504 | S. cerevisiae strains, strain wild type, hits give low values 0.866
inactive: S. cerevisiae deletion strains, locus YDL101C, strain DUN1, hits give low values 0.955 | S. cerevisiae deletion strains, locus YDR150W, strain NUM1, hits give low values 0.905 | S. cerevisiae deletion strains, locus YEL061C, strain CIN8, hits give low values 0.958 | S. cerevisiae deletion strains, locus YLR058C, strain SHM2 (second series), hits give low values 0.965 | S. cerevisiae deletion strains, locus YNL128W, strain TEP1, hits give low values 0.957 | S. cerevisiae deletion strains, locus YNL322C, strain KRE1, hits give low values 0.989
